# Source: PubChem BioAssay (several laboratories)
# BH1578 lux ind = inducers of Vibrio cholerae quorum light production without autoinducers, primary screen, BH1578 luxS cqsA deficient, single point; V. cholerae BH1578 lux reporter, luminescence, 6 h; activation, % at 18.7 µM; 350,000 compounds, 0.16% hits; AID 588436, 2011; in the data active means activation mostly above about 9.7%, no sharp cut-off
# GDH-TPI counter-1 = GDH-TPI coupling enzyme inhibitors, primary screen, artefact control for M. tuberculosis FBA inhibitor project, biochemical, absorbance, full deck | inhibition, % at 4.8 µM | 360,000 compounds, 1.2% hits | GDH-TPI coupled enzyme counterscreen, NADH absorbance; in the data active means inhibition above about 30%;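 further: 0% = DMSO wells and 100% = wells lacking the enzyme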
# SARS 3CLpro inh = SARS-CoV 3CLpro protease inhibitors, primary screen, biochemical, quenched FRET; Replicase polyprotein 1ab (Severe acute respiratory syndrome coronavirus), P0C6X7; recombinant SARS-CoV 3CLpro, quenched FRET peptide cleavage; inhibition, % at 6 µM; 290,000 compounds, 0.14% hits; in the data active means inhibition above about 12%
# Mtb FBA inh = Mtb FBA enzyme inhibitors, primary screen, biochemical, fluorescence, strain H37Rv. purified M. tuberculosis FBA, fluorescence read-out. inhibition, % at 1 µM. 360,000 compounds, 2.3% hits;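 further: 0% = vehicle and 100% = reference inhibitor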
# Target sequence (P9WQA3 whole entry, looked up): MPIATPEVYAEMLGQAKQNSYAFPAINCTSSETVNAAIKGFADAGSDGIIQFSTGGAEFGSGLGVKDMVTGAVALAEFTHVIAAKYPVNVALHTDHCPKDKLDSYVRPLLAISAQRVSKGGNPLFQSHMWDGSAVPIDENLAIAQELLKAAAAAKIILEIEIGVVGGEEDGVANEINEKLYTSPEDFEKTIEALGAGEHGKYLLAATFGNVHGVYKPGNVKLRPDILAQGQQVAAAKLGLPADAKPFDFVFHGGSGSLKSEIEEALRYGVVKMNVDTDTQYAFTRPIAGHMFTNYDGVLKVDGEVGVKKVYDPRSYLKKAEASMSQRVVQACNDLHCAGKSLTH
# PrPC TRFRET = inhibitors of human cell surface prion protein PrPC, primary screen, cell-based, TR-FRET | Major prion protein (Homo sapiens), P04156 | TR-FRET read-out | inhibition, % at 13.8 µM | 370,000 compounds, 0.43% hits | AID 720596, 2013; in the data active means inhibition above about 24%; further: 0% = median of the test wells and 100% = reference compound wells
# Mtb FBA confirm = M. tuberculosis aldolase blockers, biochemical, fluorescence, strain H37Rv, confirmation; shares compounds with Mtb FBA inh; purified M. tuberculosis FBA, fluorescence read-out; inhibition, % at 1 µM; 5,600 compounds, 78% hits; AID 651616, 2012;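 further: 0% = vehicle wells and 100% = reference inhibitor wells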
# GDH-TPI counter-2 = GDH-TPI coupling enzyme inhibitors, artefact control for M. tuberculosis FBA inhibitor project, biochemical, fluorescence, high throughput | inhibition, % at 1 µM | GDH-TPI coupled enzyme counterscreen | shares compounds with Mtb FBA inh | AID 652141, 2013 | 5,600 compounds, 81% hits; in the data active means inhibition above about 10%
# * marks the source's active call; other numbers are inactive results; i = inactive; . = not tested or not shown; + = active, no number; ! = not confirmed by another sample. Shown are actives, neighbours in structure and some others; about 3.9% of the full set was active somewhere. Unless noted, no stated cut-off is given here; in the data, active means inhibition above about 27%; inactive means the rest.
SMILES,BH1578 lux ind,GDH-TPI counter-1,SARS 3CLpro inh,Mtb FBA inh,PrPC TRFRET,Mtb FBA confirm,GDH-TPI counter-2
CCN(CC)CCCNC(=O)CCc1c(C)n(CC)c2cc(-c3ccccc3OC)nn2c1=O,0,-7,-4,65*,2,195*,118*
O=C(NCCO)c1ccc2[nH]c3ccccc3c2c1,10,-11,-5,35*,-7,-2,-4
Cc1ccc(/C=N/N=C2/NC(=O)C(CC(=O)Nc3ccccc3)S2)o1 (centres undefined),0,30,1,-1,7,.,.
CCOC(=O)/C(C#N)=C/Nc1ccccc1OC(F)(F)F,i,16,8,-1,7,.,.
CC(=O)c1sc(=S)n(-c2ccc(Cl)cc2)c1C,i,11,3,0,-23,.,.
COC(=O)c1ccccc1NC(=O)C1CCCCC1C(=O)O (centres undefined),i,-6,5,9,-1,.,.
O=C(CSc1n[nH]c(-c2ccc(S(=O)(=O)N3CCCCC3)cc2)n1)Nc1nccs1,i,18,5,61*,6,65*,47*
CCCCc1cc(=O)oc2cc(OCC(=O)N3CCOCC3)ccc12,0,16,-3,30*,0,139*,101*
Cc1ccc(-c2cnc3cccnn23)cc1F,0,3,.,60*,-2,-5,-5
O=C1Nc2ccc(S(=O)(=O)N(CCO)CCO)c3cccc1c23,2,8,-3,32*,-20,0,-5
CCC(=O)Oc1ccc2c(C)cc(=O)oc2c1C,i,4,-6,39*,-6,94*,95*
CC1(C)S[C@@H]2[C@H](NC(=O)[C@H](N)c3ccccc3)C(=O)N2[C@H]1C(=O)OC1OC(=O)c2ccccc21 (some centres undefined),-1,7,.,66*,4,+,160*
COC(=O)C1=C(N)Oc2cc(C)n(CC3CCCO3)c(=O)c2C1c1ccccc1OC (centres undefined),7,5,-2,2,2,.,.
Cc1ccc(C(=O)Nc2nc(-c3ccccn3)cs2)s1,0,7,.,6,20,.,.
CCCCn1nnnc1C(c1ccccc1)N1CCN(c2ccc(F)cc2)CC1 (centres undefined),.,.,.,.,13,.,.
Cc1cccc(CC2S/C(=N/N=C/c3ccco3)NC2=O)c1 (centres undefined),-2,20,2,1,2,.,.
O=C(O)CSc1cccc2cccnc12,0,-1,-3,27*!,4,8,10*
COC(=O)C1=C(C)NC2=C(C(=O)CCC2)C1c1cn(Cc2ccc(Br)cc2)nc1-c1ccccc1 (centres undefined),i,10,5,28*,-2,41*,30*
CC1CC1C(=O)N1CCC(Oc2cccnc2)CC1 (centres undefined),.,.,.,.,-1,.,.
COC(=O)c1ccc2ccn(CC(=O)NC(C)C)c2c1,-6,-4,1,85*,-2,191*,143*
Cc1ccc(OCCC(=O)NNC(=O)c2nn(C)c(=O)c3ccccc23)cc1,i,2,.,0,-6,.,.
COc1cccc(-n2sc3c(c2=S)-c2cc(OC)ccc2NC3(C)C)c1,i,7,-1,1,-8,.,.
CCCCNc1ccccc1C(=O)OCC(=O)Nc1ccc(S(N)(=O)=O)cc1,i,-11,2,48*,13,34*,23*
CCn1c(=O)c2cc(C(=O)NCCCOC)sc2c2ccccc21,0,26,3,54*,-5,+,186*
Cc1ccc(C(=O)N/C(=C\c2cn(C)c3ccccc23)C(=O)NCCCN2CCOCC2)cc1,i,23,1,-1,-2,.,.
